{"source": "paper PMC5540273", "about": "(PLoS ONE, 2017);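 note: KINOMEscan kinase panel screen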", "conditions_in_all_cases": "concentration: 1 μM, replicates: in singlicate; n = 1", "key": {"PAK1": {"tested_on": "PAK1"}, "PAK2": {"tested_on": "PAK2"}, "PAK3": {"tested_on": "PAK3"}, "PAK4": {"tested_on": "PAK4"}, "PAK6": {"tested_on": "PAK6"}, "PAK7": {"tested_on": "PAK7"}, "PCTK1": {"tested_on": "T1, PCTK1", "T1 construct": "gene CDK16"}, "PCTK2": {"tested_on": "T2, PCTK2", "T2 construct": "gene CDK17"}, "PCTK3": {"tested_on": "T3, PCTK3", "T3 construct": "gene CDK18"}, "PDGFRA": {"tested_on": "PDGFRA"}}}
{"smiles": "O=C(Nc1n[nH]c2nc(-c3ccco3)c(Br)cc12)c1ccc(CN2CCCC2)cc1.O=C(O)[C@H](O)[C@@H](O)C(=O)O", "note": "[SB-742352]", "values": [{"measurement": "%Inh", "setting": "PAK1", "value": 0, "unit": "%"}, {"measurement": "%Inh", "setting": "PAK2", "value": 7, "unit": "%"}, {"measurement": "%Inh", "setting": "PAK3", "value": 0, "unit": "%"}, {"measurement": "%Inh", "setting": "PAK4", "value": 0, "unit": "%"}, {"measurement": "%Inh", "setting": "PAK6", "value": 0, "unit": "%"}, {"measurement": "%Inh", "setting": "PAK7", "value": 0, "unit": "%"}, {"measurement": "%Inh", "setting": "PCTK1", "value": 0, "unit": "%"}, {"measurement": "%Inh", "setting": "PCTK2", "value": 11, "unit": "%"}, {"measurement": "%Inh", "setting": "PCTK3", "value": 0, "unit": "%"}, {"measurement": "%Inh", "setting": "PDGFRA", "value": 50, "unit": "%"}]}
{"smiles": "CC(C)(C)c1ccc(-n2cnc3c(N)ncnc32)cc1", "note": "[SKF-97263]", "values": [{"measurement": "%Inh", "setting": "PAK1", "value": 9, "unit": "%"}, {"measurement": "%Inh", "setting": "PAK2", "value": 0, "unit": "%"}, {"measurement": "%Inh", "setting": "PAK3", "value": 22, "unit": "%"}, {"measurement": "%Inh", "setting": "PAK4", "value": 0, "unit": "%"}, {"measurement": "%Inh", "setting": "PAK6", "value": 0, "unit": "%"}, {"measurement": "%Inh", "setting": "PAK7", "value": 0, "unit": "%"}, {"measurement": "%Inh", "setting": "PCTK1", "value": 0, "unit": "%"}, {"measurement": "%Inh", "setting": "PCTK2", "value": 0, "unit": "%"}, {"measurement": "%Inh", "setting": "PCTK3", "value": 30, "unit": "%"}, {"measurement": "%Inh", "setting": "PDGFRA", "value": 13, "unit": "%"}]}
{"smiles": "C[C@H]1CC[C@@H](C(=O)Nc2ccccc2)CN1c1cc(-c2ccc3c(N)n[nH]c3c2)nc(N)n1", "note": "[GSK2283293]", "values": [{"measurement": "%Inh", "setting": "PAK1", "value": 0, "unit": "%"}, {"measurement": "%Inh", "setting": "PAK2", "value": 3, "unit": "%"}, {"measurement": "%Inh", "setting": "PAK3", "value": 0, "unit": "%"}, {"measurement": "%Inh", "setting": "PAK4", "value": 0, "unit": "%"}, {"measurement": "%Inh", "setting": "PAK6", "value": 0, "unit": "%"}, {"measurement": "%Inh", "setting": "PAK7", "value": 0, "unit": "%"}, {"measurement": "%Inh", "setting": "PCTK1", "value": 0, "unit": "%"}, {"measurement": "%Inh", "setting": "PCTK2", "value": 0, "unit": "%"}, {"measurement": "%Inh", "setting": "PCTK3", "value": 12, "unit": "%"}, {"measurement": "%Inh", "setting": "PDGFRA", "value": 0, "unit": "%"}]}
{"smiles": "N#Cc1ccc(Oc2ccc(Nc3ncnc4cc[nH]c34)cc2Cl)cc1", "values": [{"measurement": "%Inh", "setting": "PAK1", "value": 35, "unit": "%"}, {"measurement": "%Inh", "setting": "PAK2", "value": 45, "unit": "%"}, {"measurement": "%Inh", "setting": "PAK3", "value": 24, "unit": "%"}, {"measurement": "%Inh", "setting": "PAK4", "value": 19, "unit": "%"}, {"measurement": "%Inh", "setting": "PAK6", "value": 27, "unit": "%"}, {"measurement": "%Inh", "setting": "PAK7", "value": 15, "unit": "%"}, {"measurement": "%Inh", "setting": "PCTK1", "value": 0, "unit": "%"}, {"measurement": "%Inh", "setting": "PCTK2", "value": 13, "unit": "%"}, {"measurement": "%Inh", "setting": "PCTK3", "value": 20, "unit": "%"}, {"measurement": "%Inh", "setting": "PDGFRA", "value": 25, "unit": "%"}]}
